Screen size: about 360,000 compounds; about 17,000 (4.7%) were called active. Roughly 5% stayed inconclusive and do not appear here. Many of the other results were omitted from the sample, so actives are more common in it than they were. A number with no mark means an inactive call. Rule as the data show it: active = activity change below about -50%; inconclusive = mostly about -30% to -49%; inactive = weaker than that.
% is scaled to controls: 0 for no effect and ±100 for the full control effect.

This assay can be described thus: qHTS for Inhibitors of Inflammasome Signaling: IL-1-beta AlphaLISA Primary Screen. The settings on record: THP-1 LPS/ATP IL-1B secretion, 16 h; at 57.5 µM, active compounds read low. The method, boiled down:
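Secreted IL-1B measured by AlphaLISA bead assay after 16 h compound exposure of THP-1 cells; compounds (final up to 57.5 uM) added 1 h before LPS (250 ng/mL) and ATP (1.25 mM) stimulation; lower signal means less secretion.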
In general terms: Quantitative high-throughput screening tests each substance at several concentrations.
Regarding `COc1ccc(CNC(=O)c2ccc(-c3cccnc3)c3ccoc23)cc1OC`, the activity change was -14.6%.
For the molecule `O=C(O)c1ccc2c(c1)C(=O)N(c1ccc(/C=C/C(=O)c3ccccc3)cc1)C2=O`, the activity change was -154% (active).
As to `CCN(CCCNC(=O)c1ccc2c(c1)NC(=O)CN2C)c1cccc(C)c1`, the activity change is -98.2% (active).
`CN1CN(C)c2ccc([N+](=O)[O-])c3cccc1c23`: the activity change is -18.1%.
The result for `CC(C)NC(=O)C1(C)CCCCCN1C(=O)c1ccc(-c2ccccc2)cc1` (configuration not stated) reads -2.6%; that for `COc1ccc(C(=O)Nc2ccc(C3(C#N)CCCC3)cc2)cc1OC`, -55% (active); that for `CCOC(=O)C1C(C)C(C(C)(C)C)N(S(=O)(=O)c2ccc(C)cc2)C1c1ccccc1` (configuration not stated), -15.7%.
For `Cc1cccc(C)c1NC(=O)CN(C)C(=O)CCC(=O)c1ccccc1`, the activity change is -6.47%.
`CC(C(=O)NCCc1ccc(S(N)(=O)=O)cc1)N1C(=O)CC(C)(C)Sc2ccccc21` (configuration not stated): the activity change is 25.8%.
`O=C(NCCCO)c1cc2c([nH]c3ccccc32)c(-c2ccc(F)cc2)n1`: the activity change was -65.7% (active).
Turning to `COc1cc(C(=O)OCC(=O)N(CC(C)C)C2CCS(=O)(=O)C2)ccc1OCC(C)C` (configuration not stated), the activity change was -19.9%.
Regarding `O=C(CC1SC(N2CCCC2)=NC1=O)Nc1ccc(C(=O)NCCc2ccc(F)cc2)cc1` (configuration not stated), the activity change is 17.8%.
Regarding `CCN(c1ccccc1)S(=O)(=O)c1cc(C(=O)NCc2ccccn2)ccc1C`, the activity change is -10.4%.
On to `COc1ccc(S(=O)(=O)N2CCOCC2)cc1NC(=O)COc1ccccc1`, for which the activity change was 6.58%.
In the case of `CCN(CC)CCNC(=O)C1c2ccccc2C(=O)N(C)C1c1cn(C)c2ccccc12` (configuration not stated), the activity change was 6.05%.
`Cc1nc2nc(SCC(=O)NCc3ccco3)nn2c(C)c1Cc1ccccc1`: the activity change is -78.8% (active).
In the case of `COc1cc(C=O)c(Br)cc1OCC(=O)NCc1ccccc1`, the activity change was -25.7%.
On to `Cc1cccc(C)c1NC(=O)CN1CCN(c2ccc(F)cc2)CC1`, for which the activity change is 21.6%.
Turning to `COc1cccc(CNC(=O)[C@@H]2CCCN2C(=O)[C@@H]2CCCN2C(=O)c2ccccc2)c1`, the activity change was 0%.
As for `CCOC(=O)N1CCN(C(=O)c2ccc(S(=O)(=O)Nc3cccc(C(F)(F)F)c3)cc2)CC1`, the activity change was 0.178%.
In the case of `CCNC(=S)NNC(=O)C1CCN(Cc2ccccc2)CC1`, the activity change is -12.8%.
With `CCOC(=O)CSc1nc2ccc(C)cc2n2cnnc12`, the activity change was -55.9% (active).
As for `C[C@@H]1CN([C@@H](C)CO)C(=O)c2cccc(NS(=O)(=O)c3ccc(F)cc3)c2O[C@H]1CN(C)C(=O)NC1CCCCC1`, the activity change was 2.27%.
Turning to `COc1ccc(C(C)(NC(C)=O)c2nc(-c3ccc(S(C)(=O)=O)cc3)cs2)cc1` (configuration not stated), the activity change was -7.6%.
In the case of `CCOC(=O)c1c(C)[nH]c2c1-c1ccccc1C(=O)C2=O`, the activity change is -53.9% (active).
As to `COCCNC(=O)CN(Cc1ccco1)C(=O)CCC(=O)Nc1nccs1`, the activity change is -4.97%.
With `COc1cccc(NC(=O)C2(C)CCN2Cc2ccccc2Cl)c1` (configuration not stated), the activity change was -11.6%.
Turning to `O=C(c1ccc(C(F)(F)F)cc1)N1CCC(=O)N([C@H](COCc2ccccc2)Cc2ccccc2)CC1`, the activity change was -29.6%.
For the molecule `CNc1cncc(-c2ccc(NS(C)(=O)=O)cc2)n1`, the activity change is 6.32%.
For the molecule `Cc1cccc2sc(N(CCCN(C)C)C(=O)CCS(=O)(=O)c3ccccc3)nc12`, the activity change is -96.3% (active).
For `Cc1nnc(NC(=O)CSc2nc(C3CCCCC3)nc3ccccc23)s1` the value was -0.35%.
`CC(=O)NCc1ccc(-c2csc(NC(=O)CCCc3nc4ccccc4c(=O)[nH]3)n2)cc1`: the activity change is -3.36%.
For `O=C(Nc1ccccc1Cl)/C(Cl)=C(\Cl)S(=O)c1ccccc1` (configuration not stated) the value was -103% (active); for `COc1ccc(Cn2c(=S)[nH]c3cc(C(=O)N4CCCCC4)ccc3c2=O)cc1`, 11.3%; for `COc1cccc(/C=N/NC(=O)CNC(=O)c2ccc(S(=O)(=O)N3CCOCC3)cc2)c1OC`, -0.608%.
Regarding `Cc1nn(-c2ncc(C(F)(F)F)cc2Cl)c(=O)n1-c1ccccc1`, the activity change is 24.1%.
The result for `CC1=C(C(=O)N(C(C)C)C(C)C)CC(CC(=O)NCCCCc2ccccc2)C(=O)N1CCC1=CCCCC1` (configuration not stated) reads -59% (active).
As for `Cc1cc(C)cc(NS(=O)(=O)Cc2ccccc2)c1`, the activity change is -5.28%.
As for `COc1cc(NC(=O)c2cc(-c3ccc(F)cc3OC(C)C)n[nH]2)cc(OC)c1OC`, the activity change was -6.74%.
As for `CC(=O)Nc1ccccc1OC(=O)N1CCOCC1`, the activity change is 4.54%.
On to `CCN1CCCC1CNC(=O)c1cc2cc(OC)c(OC)cc2[nH]1` (configuration not stated), for which the activity change was -7.87%.
Consider `C#CCOCCOCCOCCNc1nc(N2CCN(C(=O)Cn3cc(CCCCN)nn3)CC2)nc(N2CCN(C(=O)[C@H](CCCCN)n3cc(CCC(=O)O)nn3)CC2)n1`, for which the activity change is 58.3%.
Take `COC(=O)c1ccccc1NC(=O)Cc1ccccc1OC`: the activity change is 7.67%.
For `Cc1ccc(S(=O)(=O)N(C)C)cc1NC(=O)c1n[nH]c(=O)c2ccccc12`, the activity change is -9.1%.
With `CCCCNC(=O)C[C@@H]1C[C@@]2(C(=O)OCC)CCC=C2N(Cc2ccco2)C1=O`, the activity change is 14.5%.
Turning to `COc1cc(OC)cc(C(=O)N[C@H](C(=O)OCC(=O)NC(C)c2ccccc2)C(C)C)c1` (some centres not stated), the activity change was 0%.
Regarding `O=C(c1ccc(OC2CCN(Cc3ccccn3)CC2)cc1)N1CCCCCC1`, the activity change is 2.11%.
For the molecule `O=C(Nc1cccc2ccccc12)NC1CC1`, the activity change was -13.6%.
As for `CCc1ccccc1NC(=O)[C@@H]1CCC(=O)N1C1OC(=O)c2c1ccc(OC)c2OC` (some centres not stated), the activity change was -9.95%.
Take `CCC(C)N1C(=O)S/C(=C/c2ccc(Sc3nc4ccccc4[nH]3)o2)C1=O` (configuration not stated): the activity change was -96.1% (active).
Regarding `CCCCNC(=O)C[C@@H]1C[C@@]2(C(=O)OC)CC(C)(C)CC=C2N(Cc2ccco2)C1=O`, the activity change is -1.57%.
Consider `O=S(=O)(c1ccc(F)cc1)N1CCN(Cc2ccccc2C(F)(F)F)CC1`, for which the activity change was 8.37%.
For `COc1cc(NC(=O)CSc2ccc(-c3cccnc3)nn2)cc(OC)c1`, the activity change was -13.8%.
`O=C(Nc1ccccc1)c1nnsc1S(=O)(=O)c1ccc(Cl)cc1`: the activity change was -53.3% (active).
In the case of `COc1ccc(S(=O)(=O)N2CCN(C(C)C(=O)Nc3ccc(C(C)C)cc3)CC2)cc1` (configuration not stated), the activity change is -16.4%.
Turning to `COCCNc1cc(-c2ccccc2)nc2cc(-c3cccc(F)c3)nn12`, the activity change was -67.2% (active).
Turning to `CCN(CC)CCCNC(=O)c1cc(-c2cccc(Cl)c2)on1`, the activity change was -5.59%.
As to `O=C(NCc1ccco1)c1ccc([N+](=O)[O-])cc1Cl`, the activity change was 15.3%.
As for `Cc1ccc2nc(SCC(=O)NC3CCCC3)[nH]c2c1`, the activity change is -11.8%.
The result for `O=C(NCc1cccnc1)c1cc(S(=O)(=O)N2CCOCC2)c(Cl)cc1Cl` reads 16.2%.
As to `Cc1nc(C(F)(F)F)ccc1C(=O)N1CCC1(C)C(=O)NS(=O)(=O)c1ccccc1Cl` (configuration not stated), the activity change is 27.9%.
Take `Cc1ccc(C)c(NC(CC(=O)c2ccccc2)C(=O)OCC(=O)c2cccs2)c1` (configuration not stated): the activity change was 7.47%.
Turning to `CCCCOCCCNC(=O)C[C@@H]1C[C@@]2(C(=O)OC)CCCCC=C2N(CCC2=CCCCC2)C1=O`, the activity change was -57.4% (active).
For the molecule `COc1ccc(OC)c(-n2cc3c(=O)n(C)c(=O)n(C)c3c2)c1`, the activity change was 33%.
For `CCOCCCNc1c(CC)c(C)c(C#N)c2nc3ccccc3n12` the value was -7.67%; for `CCCCN1Cc2c(nc3cc(-c4ccccc4)[nH]n3c2=O)C1=O`, 13%; for `Cc1ccccc1-c1csc(C(O)c2cccc(Cl)c2)n1` (configuration not stated), -11.7%.
For `CCN(CC)S(=O)(=O)c1ccc(N2CCCC2)c(NC(=O)c2ccc([N+](=O)[O-])o2)c1` the value was -86.5% (active); for `CCOC(=O)COc1nc(C)cc(C(F)(F)F)c1C#N`, -4.72%; for `Cc1nc(CN2CCN(C(=O)CCc3nnc(Cc4c[nH]c5ccccc45)o3)CC2)cs1`, 21.5%.
Take `CCCCn1nnnc1C(c1ccccc1)N1CCN(c2ccccc2OC)CC1` (configuration not stated): the activity change is -1.89%.
On to `O=C(CO/N=C/c1ccc(OC(F)F)cc1)NCc1ccc(F)cc1`, for which the activity change is -66.2% (active).
In the case of `Cn1c(-c2ccco2)nc2cc3ccccc3cc21`, the activity change was -69.2% (active).
For `CCOC(=O)CSc1nncc2ccc(OC)c(OC)c12` the value was -8.55%.
On to `c1ccc2c(c1)nnn2-c1ccncc1`, for which the activity change was -56.6% (active).
With `CCOC(=O)C(NC(=O)CC(C)C)(Nc1sc2c(c1C(N)=O)CCCC2)C(F)(F)F` (configuration not stated), the activity change entry is “inactive”.
Consider `C[C@H]1CN([C@@H](C)CO)C(=O)c2cc(Br)cnc2O[C@H]1CN(C)S(=O)(=O)c1cccs1`, for which the activity change is -17.5%.
In the case of `CC(C[N+](C)(C)C)OC(N)=O` (configuration not stated), the activity change was 8.81%.
Regarding `O=C(NCCc1ccccn1)c1cc(C(=O)C2CCCCC2)c[nH]1`, the activity change was 3.93%.
In the case of `Cc1cc(C)c(-c2c(O)c3ccccc3n(C)c2=O)c(C)c1`, the activity change was 13%.
As to `COc1ccccc1OCCNC(=O)C(CCSC)NC(=O)COc1ccccc1` (configuration not stated), the activity change is -18.9%.
For `CN(CCO)C(=O)c1nc[nH]c1C(=O)N(C)Cc1ccccc1` the value was 26.2%; for `C/C=C/C(=O)OCc1csc(CC(=O)Nc2ccccc2C)n1`, 13.6%.
In the case of `CSCCC(NC(=O)c1ccc(Cl)cc1Cl)C(=O)NNC(=O)c1csc(N2CCOCC2)n1` (configuration not stated), the activity change is -2.31%.
On to `CC1(c2cccc([N+](=O)[O-])c2)CC(C)(C)N(C(=O)c2ccccc2)c2ccccc21` (configuration not stated), for which the activity change was -2.13%.
Consider `CCOc1cccc(=O)c2c(C)n(CC3CCCO3)c(C)c12` (configuration not stated), for which the activity change is 13.1%.
Regarding `COc1ccc(NC(=S)Nc2ccc(S(N)(=O)=O)cc2)c(C)c1`, the activity change was -12.2%.
Take `CC(=O)c1c(C)[nH]c(C(=O)COC(=O)CCOc2ccc(C)cc2)c1C`: the activity change was -89.1% (active).
For `CCC(C)Sc1nc(C)nc2c1c(=O)n(C)c(=O)n2C` (configuration not stated) the value was 11.7%.
Turning to `CC(C)CCN1C(=O)c2ccc(C(=O)Nc3cccc(S(N)(=O)=O)c3)cc2C1=O`, the activity change was -61% (active).
On to `Cc1onc(-c2ccccc2Cl)c1C(=O)OCC(=O)c1ccccc1`, for which the activity change was -25.9%.
As for `O=S(=O)(N1CCCCC1)N1CCNCC1`, the activity change was 18.8%.

Source of the values: PubChem BioAssay AID743279 (National Center for Advancing Translational Sciences (NCATS), 2014).
